The whole screen tested about 16,000 compounds, of which about 10 (0.06%) were called active. What follows is part of a selection rich in actives, with near analogues and random picks from the rest. Unmarked numbers belong to inactive results. Rule as the data show it: active = inhibition above about 45%; inactive = the rest.

For this assay, the target named is Toll-like receptor 4 (Homo sapiens) (UniProt O00206). Nature of the assay: blocks binding of human TLR4 to MyD88 (AID 811). The note with it: Cell-based TLR4-MyD88 binding inhibition assay; at 10 µM; active compounds read high.
Toll-like receptor 4 (Homo sapiens), sequence (O00206 whole entry, looked up): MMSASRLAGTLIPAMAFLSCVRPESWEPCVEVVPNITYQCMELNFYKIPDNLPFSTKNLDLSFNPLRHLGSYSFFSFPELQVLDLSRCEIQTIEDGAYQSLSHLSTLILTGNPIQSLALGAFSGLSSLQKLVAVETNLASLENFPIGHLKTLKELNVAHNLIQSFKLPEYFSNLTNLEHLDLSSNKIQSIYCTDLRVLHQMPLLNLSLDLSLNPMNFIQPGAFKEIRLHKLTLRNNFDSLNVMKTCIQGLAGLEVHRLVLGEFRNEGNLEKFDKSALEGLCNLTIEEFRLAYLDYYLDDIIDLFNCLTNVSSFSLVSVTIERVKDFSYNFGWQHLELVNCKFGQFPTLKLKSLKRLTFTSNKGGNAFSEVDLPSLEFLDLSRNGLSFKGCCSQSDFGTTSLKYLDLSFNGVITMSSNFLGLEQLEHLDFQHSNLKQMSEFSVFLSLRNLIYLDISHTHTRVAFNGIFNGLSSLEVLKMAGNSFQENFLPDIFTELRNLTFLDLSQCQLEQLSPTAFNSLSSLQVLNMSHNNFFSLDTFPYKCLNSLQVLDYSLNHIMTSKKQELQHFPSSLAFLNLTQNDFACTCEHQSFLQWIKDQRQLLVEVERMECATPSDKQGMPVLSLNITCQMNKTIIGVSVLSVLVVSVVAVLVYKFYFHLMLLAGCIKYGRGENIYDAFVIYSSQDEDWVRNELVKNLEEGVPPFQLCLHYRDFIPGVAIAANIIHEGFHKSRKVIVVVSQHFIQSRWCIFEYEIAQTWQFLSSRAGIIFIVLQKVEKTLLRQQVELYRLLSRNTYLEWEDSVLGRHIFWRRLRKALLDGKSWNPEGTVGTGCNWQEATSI
A word on the inhibition: it is the drop in the measured response relative to a control, in per cent. As to `O=[N+]([O-])c1ccc2ncccc2c1-n1cccc1`, the inhibition is 2.94%.
For `Fc1cccc(Cl)c1CSc1nccn1-c1cccnc1`, the inhibition is 5.59%.
As for `CN(C)c1cccc2c1c(NC(=O)Nc1ccc(OCc3ccccc3)cc1)nn2C`, the inhibition was -5.12%.
`Cc1cc(S(=O)(=O)O/N=C(\N)c2snnc2C)cc(C)c1F`: the inhibition was 11.7%.
Consider `CC(C)[C@H]1COC(c2cccc(C3=N[C@@H](C(C)C)CO3)n2)=N1`, for which the inhibition is 5.5%.
Turning to `Cc1nc2sc(-c3ccccc3)cc2c(=O)o1`, the inhibition was 4.05%.
The value for `CCCc1nc(N)ncc1C(=O)OCC` was -3.52%; that for `N#CCc1ccc(OC(=O)c2cccnc2)cc1` was -3.47%.
Then `O=[N+]([O-])c1ccc(C2CC2(Br)Br)cc1` (stereo not given), with 11.1%; and `Cc1ccc(N=C2SC3(CC3)C(=O)N2c2ccc(C)cc2)cc1`, with -5.53%.
Take `CC1=CC(=O)C(CCC2=CC(=O)C(C)=CC2=O)=CC1=O`: the inhibition was -7.79%.
Take `COC(=O)c1sccc1-c1ccc(/C(C)=N/NC(N)=O)o1`: the inhibition is 0.98%.
Regarding `CC(=O)OC1=CCC2C3CC[C@@]4(C)CC(OC(C)=O)CCC4(C)C3C(OC(C)=O)CC12C` (stereo not given in full), the inhibition was 5.37%.
In the case of `COC(=O)c1cnc(N2CCCN(C(=O)C3COc4ccccc4O3)CC2)nc1C(F)(F)F` (stereo not given), the inhibition was -1.67%.
Take `CC(C)(C)NC(=O)[C@@H]1C[C@@H]2CCCC[C@@H]2CN1C(=O)c1ccno1`: the inhibition was 2.92%.
Consider `Cc1noc(C)c1S(=O)(=O)Nc1cc(C(F)(F)F)ccc1N1CCOCC1`, for which the inhibition was 3.25%.
As to `CC(CC(=O)O)Oc1ccc(Cl)cc1[N+](=O)[O-]` (stereo not given), the inhibition was -0.53%.
`O=C(CSc1c(F)c(F)c(C(=O)O)c(F)c1F)Nc1cccc(C(F)(F)F)c1`: the inhibition is 7.76%.
The value for `O=C(Nc1ccc(I)cc1Cl)C(=S)NCc1cccs1` was 3.66%.
Turning to `Cn1cc(C(=O)c2ccc(Cl)cc2)cc1/C=C(\C#N)S(=O)(=O)c1ccc(C(F)(F)F)cn1`, the inhibition is -4.67%.
Consider `N#C/C(=C\c1ccsc1Sc1ccc(Cl)cc1)S(=O)(=O)c1ccc(Cl)cc1`, for which the inhibition was -3.72%.
Turning to `O=C(Nc1ccccc1N1CCOCC1)C1CCN(c2nccc(C(F)(F)F)n2)CC1`, the inhibition was 1.1%.
Then `c1csc(-c2ccc(-c3ccon3)s2)c1`, with -1.22%.
The value for `O=C1CCN(Cc2ccccc2)C(=O)N1c1ccc2c(c1)CCO2` was -14.4%; that for `O=C(O)c1onc2ccccc12` was -3.17%; that for `O=C(Nc1ccc(OCc2ccccc2)cc1)Nc1ccc2c(c1)C(=O)OC2` was -6.75%.
In the case of `CCCN(CCC)S(=O)(=O)c1ccc(C(=O)O/N=C(\C)c2ccccc2O)cc1`, the inhibition was 0.96%.
The value for `CSc1nc(N/C=C(\C#N)C(=O)c2cccs2)n2nc(C)cc2n1` was -2.59%; that for `CC(C)(C)C(=O)OCC(N)=S` was -7.02%.
`CN(C)C(=S)Nc1ccc(Br)cc1Cl`: the inhibition is -2.8%.
The value for `Cc1ccc2sc(NC(=O)NC(=O)c3c(Cl)cccc3Cl)nc2c1` was -10.8%.
`CC(=O)c1ccc(C#Cc2ccccc2)cc1`: the inhibition is -5.26%.
Then `CSc1c(C#N)c(N)nc(SCC(=O)c2ccc(OC(F)F)cc2)c1C#N`, with 1.37%; and `Cc1ccccc1NC(=O)NCc1ccco1`, with 0.5%.
Regarding `Clc1cncc(Cl)c1N/N=C/C1CC2C=CC1C2` (stereo not given), the inhibition was 5.74%.
For `CSc1nccc(-c2ccc(S(=O)(=O)n3nc(C)c(Br)c3C)s2)n1`, the inhibition was 2.65%.
Turning to `CN(C)C(=O)Nc1ccc(C(C)(C)C)cc1`, the inhibition is -8.78%.
Turning to `CCc1cnc(NS(=O)(=O)c2cc(Cl)sc2Cl)nc1-c1c(F)cccc1F`, the inhibition was -8.06%.
On to `N#Cc1c(C(F)(F)F)cc(-c2cccs2)nc1N1CCCCC1`, for which the inhibition was -4.83%.
The value for `CCOC(=O)c1cc(Sc2ccccc2N)cc(C(=O)OCC)n1` was -13.8%.
The value for `O=S(=O)(Nc1ccc2[nH]ccc2c1)c1cccs1` was 14.7%; that for `Cc1cc(/C(N)=N/OC(=O)c2cccs2)c(-c2ccccc2)o1` was 3.39%.
Turning to `CC1=NCCNC(C)=C1N1CCOCC1`, the inhibition was 2.33%.
`CCOC(=O)c1cc(CC)sc1NC(=O)c1cccc(C(F)(F)F)c1`: the inhibition is 1.92%.
The value for `Cn1cc(C(=O)Nc2ccc(F)c(Cl)c2)c(N)n1` was -11.3%; that for `FC(F)(F)c1ccc(-n2cn[nH]c2=S)cc1` was -1.09%; that for `N#CC(Cc1ccccc1)Sc1ccccc1` (stereo not given) was 5.75%.
The value for `Cc1nnc(Sc2ccc([N+](=O)[O-])c(Sc3nnc(C)s3)n2)s1` was -6.36%.
Consider `Cc1ccccc1C(=O)NNC(=O)c1ccccc1C1=NCCCN1`, for which the inhibition is 4.96%.
Turning to `Cn1cnnc1SC/C=C/c1ccccc1`, the inhibition was -13.5%.
With `CCOC(=O)c1sc(SC)c(-c2ccccc2)c1N`, the inhibition was 2.9%.
Then `CCc1ccnc(NS(=O)(=O)c2ccc3c(c2)OCCO3)c1`, with -7.82%; and `O/N=C/c1sccc1Oc1ccccc1`, with 0.35%; and `COc1ccc(OCCC(=O)NNC(=S)Nc2cc(Cl)ccc2Cl)cc1`, with -3.16%.
Regarding `Cc1ccc(N(C)NC(=O)Nc2ccc(Cl)cc2)nn1`, the inhibition was 12.1%.
As to `Cc1cc(NCc2cccnc2)no1`, the inhibition was -4.99%.
With `O=[N+]([O-])c1ccc(N2CCC2)cc1`, the inhibition is 8.05%.
In the case of `N/C(Cc1ccc(F)cc1F)=N\OC(=O)c1cccc(C(F)(F)F)c1`, the inhibition is 2.07%.
Then `O=C(OCc1ccco1)c1cnc(Nc2ccc(OC(F)(F)F)cc2)nc1C(F)(F)F`, with 11.4%; and `O=c1[nH]c2ccccc2s1`, with 2.88%; and `O=C(O)CC(CC(=O)N1CCOCC1)c1ccccc1` (stereo not given), with -5.3%.
As to `CCOC(=O)c1c(NS(=O)(=O)c2cccc3nsnc23)sc(C)c1C`, the inhibition is -17.3%.
For `Cc1cc2c(cn1)C(=O)c1ccccc1-2`, the inhibition was -3.73%.
For the compound `CCOC1=NC(C(F)(F)F)(C(F)(F)F)N=C(N2CCOCC2)O1`, the inhibition was 0.2%.
For `COC(=O)/C=C/c1cn(C2OCC(CO)C2O)c(=O)[nH]c1=O` (stereo not given), the inhibition is 5.73%.

The values are drawn from PubChem BioAssay AID811 (The Scripps Research Institute Molecular Screening Center, 2007).
